Inconclusive results are not listed. Activity calls are given as the source filed them. Calls follow the shape of the dose curve; as a rule, active = well fitted curve in the direction sought with a large enough effect; inconclusive = small, poorly fitted or top-dose-only effect, or another doubt; inactive = no such curve, though single readings can be large or run the other way.

Chain of Protein phosphatase 1D (Homo sapiens) (O15297 whole entry, looked up): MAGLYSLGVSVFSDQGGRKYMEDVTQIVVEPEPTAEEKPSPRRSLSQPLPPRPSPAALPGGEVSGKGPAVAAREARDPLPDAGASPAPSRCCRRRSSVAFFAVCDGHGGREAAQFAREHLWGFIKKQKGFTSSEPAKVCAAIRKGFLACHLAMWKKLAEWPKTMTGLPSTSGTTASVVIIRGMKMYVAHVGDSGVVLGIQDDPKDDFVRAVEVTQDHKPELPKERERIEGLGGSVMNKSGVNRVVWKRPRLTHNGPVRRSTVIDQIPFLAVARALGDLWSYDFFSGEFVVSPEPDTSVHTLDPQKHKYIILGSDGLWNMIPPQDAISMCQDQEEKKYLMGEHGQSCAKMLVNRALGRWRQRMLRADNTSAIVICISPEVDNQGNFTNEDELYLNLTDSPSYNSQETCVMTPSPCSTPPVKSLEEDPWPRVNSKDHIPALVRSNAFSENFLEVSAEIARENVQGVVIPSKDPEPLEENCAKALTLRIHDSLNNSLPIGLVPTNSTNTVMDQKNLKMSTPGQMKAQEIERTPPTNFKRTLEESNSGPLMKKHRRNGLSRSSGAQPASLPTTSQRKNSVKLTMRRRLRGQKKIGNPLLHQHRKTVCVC

In this test the target is Protein phosphatase 1D (Homo sapiens) (UniProt O15297). The experiment in a line: Rhodamine-PBP qHTS Assay for Modulators of WT P53-Induced Phosphatase 1 (WIP1) (AID 1347425). Also: % of control where 0% means no effect. Particulars: recombinant WIP1, Rhodamine-PBP phosphate fluorescence, real-time; series mostly up to 57.5 µM. An excerpt:
Assay Provider (PI): Nathan Coussens Ph.D.
National Center for Advancing Translational Sciences (NCATS), Rockville, MD
National Institute of Health (NIH), Bethesda, Maryland
WT P53-Induced Phosphatase 1 (WIP1) is a member of the magnesium-dependent serine/threonine protein phosphatase (PPM) family and is induced by P53 in response to DNA damage. In several human cancers, the WIP1 protein is overexpressed, which is generally associated with a worse prognosis. Although WIP1 is an attractive therapeutic target, no potent, selective, and bioactive small-molecule modulator with favorable pharmacokinetics has been reported. Phosphatase enzymes are among the most challenging targets for small molecules because of the difficulty of achieving both modulator selectivity and bioavailability. Another major obstacle has been the availability of robust and physiologically relevant phosphatase assays that are suitable for high-throughput screening.
Here, we describe two orthogonal biochemical WIP1 activity assays that utilize phosphopeptides from native WIP1 substrates. We optimized a RapidFire MS assay to quantify the enzymatically dephosphorylated peptide reaction product in a 384-well format. Additionally, a redshifted Rhodamine-PBP fluorescence assay was optimized in a 1,536-well format to enable real-time WIP1 activity measurements through the detection of the orthogonal reaction product, Pi. We validated these two optimized assays by quantitative high-throughput screening against the National Center for Advancing Translational Sciences (NCATS) Pharmaceutical Collection and used secondary assays to confirm and evaluate inhibitors identified in the primary screen.
SEQUENCE No. (e.g., 1, 2, 3, etc.); […] (e.g., Cells, Incubation, Reagent, etc.); VALUE; DESCRIPTION
1; Reagent; 3 uL; WIP1 (6.7 nM), Rh-PBP (13.3 uM), columns 1-48
3; Library Compounds; 23 nL; NCATS Pharmaceutical Collection, column 5-48
4; Control Compounds; DMSO in column 2, GSK2830371 (57.5 uM, final) in 3-fold serial dilutions in column 3, GSK2830371 (1.15 uM, final) in column 4
5; Time; 1 hr; incubation
6; Detection; fluorescence (f0); ViewLux, excitation filter = 525 nm, emission filter = 598 nm
7; Reagent; 1 uL; VEPP-pS-QETFS (40 uM), columns 2-48
8; Detection; fluorescence (f1); ViewLux, excitation filter = 525 nm, emission filter = 598 nm
NOTES (numbers refer to sequence above)
1 & 2; Black medium binding Greiner 1536-well plates (# 789176-F); assay buffer: 50 mM Tris-HCl pH 7.5, 30 mM MgCl2, 1mM TCEP, 0.1 mM EGTA, 75 ug/mL BSA; dispensed with a BioRaptr liquid handler (Beckman Coulter).
3 & 4; Kalypsys pintool (equipped with 1536 pinhead, Wako USA) transfer. Tip wash sequence: DMSO, methanol, 3 sec vacuum dry.
5; Room temperature incubation.
7; VEPPL-pS-QETFS in assay buffer dispensed with a BioRaptr; final reaction conditions: 5 nM WIP1, 10 uM VEPPL-pS-QETFS, 10 uM Rh-PBP, 50 mM Tris-HCl pH 7.5, 30 mM MgCl2, 1 mM TCEP, 0.1 mM EGTA, 75 ug/mL BSA.
8; Measurement taken at 1 min intervals for 11 min. Delta readout = f1 - f0.
A general note: qHTS replaces the single test concentration by a dilution series.
Regarding `NC(N)=NC(=O)Cc1c(Cl)cccc1Cl`, the outcome was inactive. Consider `CC(N=C(NC#N)Nc1ccncc1)C(C)(C)C` (stereo not given), for which the outcome was inactive. On the same count and under the same terms, with `CCn1cc(C(=O)O)c(=O)c2cc3c(cc21)OCO3` the entry was “inactive”; with `O=C(O)CN(CCN(CC(=O)O)CC(=O)O)CCN(CC(=O)O)CC(=O)O`, “inactive”. For `CCCN(CCC)C(=O)C(CCC(=O)O)NC(=O)c1ccccc1` (stereo not given), the outcome was inactive. The same measure, in the same setting: with `C[C@]12CC[C@@H]3c4ccc(O)cc4C[C@@H](CCCCCCCCCS(=O)CCCC(F)(F)C(F)(F)F)[C@H]3[C@@H]1CC[C@@H]2O` (stereo not given in full) the entry was “inactive”; with `C[C@]12CCC(=O)C=C1CC[C@@H]1[C@@H]2C(=O)C[C@@]2(C)[C@H]1CC[C@]2(O)C(=O)CO`, “inactive”. The same measure, in the same setting: then `C[C@]12CCC(=O)C=C1CC[C@@H]1[C@@H]2CC[C@@]2(C)[C@H]1CC[C@]2(O)C(=O)CO`, with “inactive”; and `CC(C)(C)NCC(O)c1cc(O)cc(O)c1` (stereo not given), with “inactive”; and `CC(C(=O)O)c1ccc(CC2CCCC2=O)cc1` (stereo not given), with “inactive”. Still for that read-out and setting: with `O=C(CCCN1CCC(O)(c2cccc(C(F)(F)F)c2)CC1)c1ccc(F)cc1` the entry was “inactive”; with `NS(=O)(=O)c1cc2c(cc1Cl)NC(C1CC3C=CC1C3)NS2(=O)=O` (stereo not given), “inactive”.

Consider `O=c1[nH]c(=O)n([C@H]2C[C@H](O)[C@@H](CO)O2)cc1Br`, for which the outcome was inactive. On the same count and under the same terms, with `NC/C=C/C(=O)O` the entry was “inactive”; with `CN(C)CCN(Cc1cccs1)c1ccccn1`, “inactive”. The same measure, in the same setting: with `CC(=O)Oc1cc(C(C)C)c(OCCN(C)C)cc1C` the entry was “inactive”; with `C[N+](C)(C)CCOC(N)=O`, “inactive”. The same measure, in the same setting: with `CC(C)NCC(O)c1cc(O)cc(O)c1` (stereo not given) the entry was “inactive”; with `Cc1nc2ccccn2c(=O)c1CCN1CCC(C(=O)c2ccc(F)cc2)CC1`, “inactive”. Consider `C=CCc1ccccc1OCC(O)CNC(C)C` (stereo not given), for which the outcome was inactive.

On to `CN1C[C@H](C(=O)N[C@]2(C)O[C@@]3(O)[C@@H]4CCCN4C(=O)[C@H](Cc4ccccc4)N3C2=O)C[C@@H]2c3cccc4[nH]cc(c34)C[C@H]21`, for which the result was inactive. Same read-out and setting: then `c1cc(CN2CCCCC2)cc(OCCCNc2nc3ccccc3s2)c1`, with “inactive”; and `C[C@]12C=CC(=O)C=C1CC[C@H]1[C@@H]3C[C@@H](O)[C@](O)(C(=O)CO)[C@@]3(C)C[C@H](O)[C@@]12F`, with “inactive”.

As to `CCc1cccc(N(C)C(N)=Nc2cccc3ccccc23)c1`, the outcome was inactive. Same read-out and setting: with `Cc1ccc(S(=O)(=O)NC(=O)NN2CCCCCC2)cc1` the entry was “inactive”; with `Nc1ncn([C@@H]2O[C@H](CO)[C@@H](O)[C@H]2O)c(=O)n1`, “inactive”; with `CN(C(=O)CCCOc1ccc2[nH]c(=O)ccc2c1)C1CCCCC1`, “inactive”.

Turning to `NC(=O)N1c2ccccc2C=Cc2ccccc21`, the result was inactive. The same measure, in the same setting: then `CCN(CC)CCNC(=O)c1ccc(NC(C)=O)cc1`, with “inactive”. Consider `CCN1CCC[C@H]1CNC(=O)c1c(O)c(Cl)cc(Cl)c1OC`, for which the result was inactive. Turning to `CCN(CC)CCCN(c1ccccc1)C1Cc2ccccc2C1`, the outcome was inactive. Still for that read-out and setting: with `COc1cc(Cc2cnc(N)nc2N)cc(OC)c1OC` the entry was “inactive”; with `CC1=NS(=O)(=O)c2cc(Cl)ccc2N1`, “inactive”; with `C[C@H](CS)C(=O)N1CCC[C@H]1C(=O)O`, “inactive”. For `Nc1nc(N)c2nc(-c3ccccc3)c(N)nc2n1`, the result was inactive.

In the case of `Cc1scc2c1N(C(=O)CN1CCN(C)CC1)c1ccccc1NC2=O`, the result was inactive.

On to `CCCCNc1ccc(C(=O)OCCN(C)C)cc1`, for which the outcome was inactive.

In the case of `FC(F)(F)c1ccccc1-n1ccnc1`, the outcome was inactive. As to `NCCCNCCSP(=O)(O)O`, the activity change, negative = inhibition is 1.47% [at 11.5 µM] (inactive). As for `COC(=O)[C@H]1[C@H]2C[C@@H]3c4[nH]c5cc(OC)ccc5c4CCN3C[C@H]2C[C@@H](OC(=O)c2cc(OC)c(OC)c(OC)c2)[C@@H]1OC`, the outcome was inactive.

The record behind these values is PubChem BioAssay (NCATS).
